Structures are written as SMILES. Values joined by “and” are separate entries in the source; they are usually repeats but may differ in a detail not shown here. Identical values can stand only once. Results filed as inconclusive are left out. Entries that show only a call come without a potency. Some compounds were tested as several samples or in several runs, with calls that do not always agree. Active and inactive are the calls of the source. Calls come from the whole dose curve; as a rule, active = well fitted cell-killing curve with a large enough effect in the repeat runs; inconclusive = weak or mixed curves, or effect the other way; inactive = flat fitted curve, though single readings scatter.
Potency is the fitted concentration of half-maximal effect.

A short description of the assay: Nuclear factor erythroid 2-related factor 2/antioxidant responsive element (Nrf2/ARE) small molecule agonists: qHTS cell viability counter screen in human keratinocytes (AID 1919968). Note: nearly all actives have a fitted effect of over 55% in size. Conditions: KeratinoSens HaCaT ARE cells viability, CellTiter-Fluor, 24 h; series mostly up to 92.4 µM. An excerpt: U.S. Tox21 Program National Center for Advancing Translational Sciences [NCATS] Division of Preclinical Innovation [DPI] U.S. Environmental Protection Agency [EPA] National Institutes of Environmental Health Sciences [NIEHS] National Toxicology Program [NTP] U.S. Food and Drug Administration [FDA] Tox21 Assay Overview: Oxidative stress has been implicated in the pathogenesis of a variety of diseases ranging from cancer to neurodegeneration. The antioxidant response element (ARE) signaling pathway plays an important role in the amelioration of oxidative stress. The KeratinoSens (Givaudan, Switzerland) is an in vitro test method which quantifies luciferase induction as a measure of activation of Keap1-Nrf2-antioxidationt/electrophile response element (ARE) dependant pathway in HaCaT human keratinocytes stably transfected with a selectable plasmid. The KeratinoSens assay is a cell-based assay with a reporter cell line to detect potential skin sensitizers by their ability to induce the Nrf2/ARE-response. The activation of the report gene under culture conditions can be detected by ONE-Glo Luciferase Assay System (Promega, Madison, WI). This cell line has been used to screen the Tox21 10K compound library to identify agonists that induce oxidative stress. The cytotoxicity of the Tox21 compound library against the KS-ARE cell line was tested in parallel by measuring the cell viability using CellTiter- Fluor assay system (Promega, Madison, WI) in the same wells.
Tox21 Assay Protocol Summary: HaCaT derived cell line KeratinoSens were dispensed at 1,500 cells/5uL/well in 1536-well white wall/solid bottom plates using a Multidrop Combi (ThermoFisher Scientific, Waltham, MA) dispenser. After the assay plates were incubated at 37 C/5% CO2 for 5 h, 23 nL of compounds dissolved in DMSO, positive controls or DMSO only was transferred to the assay plate by a pintool workstation (Kalypsys, San Diego, CA). The plates were incubated at 37 C/5% CO2 for 23 h, followed by addition of 1uL/well of CellTiter-Fluor reagent into the assay plates using a Flying Reagent Dispenser (Aurora Discovery, San Diego, CA) for cell viability readout that measures cytotoxicity. After 1 h incubation at 37 C/5% CO2 the fluorescence intensity was measured using a ViewLux (PerkinElmer, Shelton, CT) plate reader.
On to `O=[N+]([O-])C(CO)(CO)CO`, for which the Potency result is “inactive”.
The value for `C#C[C@]1(O)CC[C@H]2[C@@H]3CCC4=CC(=O)CC[C@@H]4[C@H]3CC[C@@]21CC` was “inactive”.
For `COC1=CC(=O)C[C@@H](C)[C@]12Oc1c(Cl)c(OC)cc(OC)c1C2=O`, the Potency result was “inactive”.
The value for `O=S(=O)(O)c1ccc2ccccc2c1` was “inactive”; that for `CCc1cccc(C)c1N` was “inactive”; that for `CC(=O)Nc1ccc(CC(=O)O)cc1` was “inactive”.
For `CCCC(O)C(CC)CO` (stereo not given) the value was “inactive”; for `CC[C@H](C)C(=O)O[C@H]1C[C@@H](C)C=C2C=C[C@H](C)[C@H](CC[C@@H]3C[C@@H](O)CC(=O)O3)[C@H]21`, 69.6 µM (active) and inactive.
Turning to `CN(C)c1nc(N(C)C)nc(N(C)C)n1`, the Potency result was “inactive”.
As to `CCCCCCCCCCCCCCCO`, the Potency result was “inactive”.
`Nc1ncnc2nc[nH]c12`: the Potency result was “inactive”.
The value for `c1ccc2[nH]ccc2c1` was 8.49 µM (active) and inactive; that for `CC1(C)OC(=O)NC1=O` was “inactive”; that for `CCCCCCC=O` was “inactive”.
As for `O=C1NS(=O)(=O)c2ccccc21`, the Potency result is “inactive”.
As to `CC1=NN(c2ccccc2)C(=O)C1`, the Potency entry is “inactive”.
For `NC(=S)NNC(N)=S`, the Potency result was “inactive”.
The value for `C/C=C/C(=O)N(CC)c1ccccc1C` was “inactive”; that for `CCOCCOCCO` was “inactive”; that for `Cc1ccc(S(=O)(=O)Oc2ccc(N=Nc3ccc(-c4ccc(N=Nc5c(O)ccc6cc(S(=O)(=O)O)cc(S(=O)(=O)O)c56)c(C)c4)cc3C)cc2)cc1` was 24.4 µM (active) and 17.8 µM (active).
For `COc1cc2c(c(OC)c1OC)-c1ccc(OC)c(=O)cc1[C@@H](NC(C)=O)CC2` the value was “inactive”; for `CCCCCCCCCCCCCC(=O)OC(C)C`, “inactive”; for `O=C(O)CCCCCCCC(=O)O`, “inactive”.
For `N=C(N)c1ccc(OCCCCCOc2ccc(C(=N)N)cc2)cc1` the value was “inactive”; for `CCCCCCCCCCCCCCCC[N+](C)(C)Cc1ccccc1`, 28.2 µM (active) and 24.8 µM (active) and 26.6 µM (active); for `COc1ccc(NC(C)=O)cc1N`, “inactive”.
Consider `Cc1noc(NS(=O)(=O)c2ccc(N)cc2)c1C`, for which the Potency result is “inactive”.
For `CCCCCCCCCCCCCC[N+](C)(C)Cc1ccccc1` the value was 24.7 µM (active) and 13.3 µM (active) and 12.6 mM (active); for `Nc1cccc(N)c1`, “inactive”.
For the molecule `O=[N+]([O-])c1cccc(Cl)c1`, the Potency result is “inactive”.
On to `CCCCNC(N)=O`, for which the Potency entry is “inactive”.
On to `N#Cc1ccccc1`, for which the Potency result was “inactive”.
For the molecule `CC(=O)CC/C=C(\C)CCC=C(C)C`, the Potency entry is “inactive”.
For `C=C(C)C(=O)OCCCCCC`, the Potency result was “inactive”.
For the molecule `ClC/C=C/CCl`, the Potency entry is “inactive”.
The value for `CC(O)CN(CCN(CC(C)O)CC(C)O)CC(C)O` (stereo not given) was “inactive”; that for `CN(C)c1ccc(C(=C2C=CC(=[N+](C)C)C=C2)c2ccccc2)cc1` was 4.33 µM (active) and 6.68 µM (active).
For `CC(=O)C1=C(C)[C@@H]2C[C@@]3(C1)[C@H](C)CC[C@H]3C2(C)C`, the Potency entry was “inactive”.
The value for `O=C(O)CCCCC(=O)O` was “inactive”; that for `CC(COc1ccccc1)N(CCCl)Cc1ccccc1` (stereo not given) was “inactive”.

For the origin of these results see PubChem BioAssay (Tox21).
